Results on 40 compounds are retold here after PubChem BioAssay (NCATS).

This test can be described thus: qHTS profiling of the MIPE4 collection as inhibitors of Plasmodium falciparum (HB3) proliferation (AID 743347).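 Note: plate controls were DMSO vehicle wells for no effect and artemisinin wells for full effect.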 The settings on record: P. falciparum HB3 in erythrocytes, SYBR Green DNA, 72 h; at 28.5 µM (top of the series) unless noted. From the text:
Plasmodium falciparum is a virulent malarial parasite that kills 1-2 million people worldwide each year. Transmitted by mosquitoes, the sporozoite form of the parasite enters the blood stream to infect hepatocytes, where they become merozoites that infect red blood cells (erythrocytes). Within erythrocytes, merozoites begin a […] cycle of growth and division, after which the parasite is released to infect new red blood cells. Gametocytes, which form within erythrocytes as well, circulate in the bloodstream and are ingested by the mosquito, thereby completing the life cycle. To profile malarial isolates for differential chemical responses and to identify inhibitors of malarial growth, an assay that measures P. falciparum growth and replication within erythrocytes was employed. This assay uses a DNA binding fluorescent dye (SYBR Green) to detect parasite DNA following cell lysis. Because mature erythrocytes lack DNA, only Plasmodium-derived DNA is detected.
The SYBR Green viability assay was adapted from a method described previously (Plouffe et al., 2008). For screening 3 ul culture medium was dispensed into 1536 well black clear bottom plates (Aurora Biotechnologies) using a Multidrop Combi (Thermo Fisher Scientific Inc.), 23 nL compounds in DMSO were added by a pin tool (Kalypsys), and 5 ul of erythrocytes infected with P. falciparum (0.3% parasitemia, 2.5% hematocrit final concentration) were added. The plates were incubated at 37 C in a humidified incubator in 5% CO2 for 72 h, and 2 ul lysis buffer (20 mM Tris HCl, 10 mM EDTA, 0.16% saponin, 1.6% triton X, 10X SYBR Green I supplied as 10,000X […] by Invitrogen) was added to each well. The plates were mixed for 25 sec with gentle shaking and incubated overnight at room temperature in the dark. The following morning, fluorescence intensity at 485(14) nm excitation and 535(25) nm emission wavelengths was measured on an EnVision (Perkin Elmer) plate reader. Plate reads were normalized relative to the control inhibitor (0.29 uM artemisinin) and vehicle (DMSO) wells present on each plate and then corrected by an algorithm using vehicle-only control plates at the beginning and end of the compound plate stack.
(In general: In qHTS, concentration-response curves come from the screen itself.)
Regarding `Cc1cc(OCCCc2c(C(=O)O)n(Cc3cccnc3)c3c(-c4c(COc5ccc(N6CCN([S+](C)(=O)[O-])CC6)cc5)nn(C)c4C)cccc23)cc(C)c1Cl`, the growth, % of control was 5.16%.
Compound `O=c1cc(-c2ccccc2)oc2cc(O)cc(O)c12` had a growth, % of control of 43.5%.
`CO[C@H]1C[C@@H]2CC[C@@H](C)[C@@](O)(O2)C(=O)C(=O)N2CCCC[C@@H]2C(=O)O[C@H]([C@H](C)C[C@@H]2CC[C@H](OC(=O)C(C)(CO)CO)[C@H](OC)C2)CC(=O)[C@H](C)C=C(C)[C@@H](O)[C@@H](OC)C(=O)[C@H](C)C[C@H](C)C=CC=CC=C1C` returned a growth, % of control of 3.93%.
With `COc1ccc(-n2c(C)c([N+](=O)[O-])c3ccc(O)cc32)cc1`, the growth, % of control amounted to 34.7%.
On to `CCCCCCCCCCCC1=C(O)C(=O)C=C(O)C1=O`, for which the growth, % of control was determined as 27.2%.
In the case of `COc1cc(N2CCC(N3CCN(C)CC3)CC2)ccc1Nc1ncnc(Nc2ccccc2S(=O)(=O)C(C)C)n1`, the growth, % of control was determined as 4.08%.
`CC(C)(C)OC(=O)N[C@H]1CCCCCC=C[C@@H]2C[C@@]2(C(=O)NS(=O)(=O)C2CC2)NC(=O)[C@@H]2C[C@@H](OC(=O)N3Cc4cccc(F)c4C3)CN2C1=O` yielded a growth, % of control of 4.63%.
`CCC(=O)NC[C@H](Cc1ccc(OCCc2nc(-c3ccccc3)oc2C)cc1)NC(C)=CC(=O)c1ccc(C(F)(F)F)cc1` gave a growth, % of control of 9.04%.
In the case of `Cc1cccc(Nc2nc(-c3ccncc3)cs2)c1`, the growth, % of control was determined as 17.7%.
In turn, `O=c1c(-c2ccc(O)cc2)coc2cc(O)ccc12` yielded a growth, % of control of 89.3%.
With `COc1cc(NC(=O)c2ccc(-c3ccc(Cl)cc3)o2)cc(OC)c1`, the growth, % of control was 94.4%.
In the case of `C[C@]12CC[C@@H]3c4ccc(O)cc4C[C@@H](CCCCCCCCCS(=O)CCCC(F)(F)C(F)(F)F)[C@H]3[C@H]1CC[C@H]2O` (stereo not given in full), the growth, % of control worked out at 3.95%.
Take `CN(C)c1cc(NC(=O)CNC(C)(C)C)c(O)c2c1C[C@@H]1C[C@H]3[C@H](N(C)C)C(=O)C(C(N)=O)=C(O)[C@@]3(O)C(=O)C1=C2O`: the growth, % of control is 98.7%.
For the compound `Cc1ccc([C@@H]2O[C@H](CO)[C@@H](O)[C@H](O)[C@@H]2O)cc1Cc1ccc(-c2ccc(F)cc2)s1`, the growth, % of control amounted to 310%.
Compound `CCOC(CN1C(=O)[C@](CC(=O)Nc2ccc(C)cc2)(NC(=O)Nc2ccc(C)cc2)c2ccccc21)OCC` returned a growth, % of control of 15.7%.
The compound `COC(=O)C1=CO[C@@H](O)[C@@H]2C(CO)=CC[C@@H]12` yielded a growth, % of control of 91%.
Regarding `NC(CO)(CO)CCc1ccc(Sc2cccc(OCc3ccccc3)c2)cc1Cl`, the growth, % of control came out at 6.89%.
For `Cc1nc(N)sc1-c1ccnc(Nc2ccc(N3CCOCC3)cc2)n1`, the growth, % of control turned out to be 5.5%.
In turn, `CC1(C)CCC[C@@]2(C)[C@@H]1CC[C@@]1(C)OC(=O)C[C@H]21` came in with a growth, % of control of 64.8%.
Consider `CCn1c(C(=O)N(C2CC2)C2CC2)cc2c3c(ncn3C)c(Nc3cc(C)n(C)n3)nc21`, for which the growth, % of control worked out at 11.5%.
The compound `N[C@@]1(C(=O)O)CS(=O)(=O)[C@H]2[C@H](C(=O)O)[C@H]21` registered a growth, % of control of 59.7%.
On to `C[C@H](NC(=O)C(=O)Nc1ccccc1C(C)(C)C)C(=O)N[C@@H](CC(=O)O)C(=O)COc1c(F)c(F)cc(F)c1F`, for which the growth, % of control is 405%.
In turn, `Clc1ccc(C(c2ccc(Cl)cc2)n2cc[n+](CC(OCc3ccc(Cl)cc3Cl)c3ccc(Cl)cc3Cl)c2)cc1` (stereo not given) gave a growth, % of control of 7.48%.
Take `CC(=O)O[C@]1(C(C)=O)CC[C@@H]2[C@@H]3C[C@H](C)C4=CC(=O)CC[C@]4(C)[C@H]3CC[C@@]21C`: the growth, % of control turned out to be 16.6%.
With `CC(C)(Cc1ccc2ccccc2c1)NC[C@@H](O)COc1cccc(Cl)c1C#N`, the growth, % of control was 92%.
As to `Cc1ccc(/C=N/NC(=O)c2ccccc2Oc2ccccc2)o1`, the growth, % of control was 92%.
The compound `COc1ccc2c3c1OC1C[C@@H](O)C=C[C@@]31CCN(C)C2` (stereo not given in full) yielded a growth, % of control of 69.6%.
The compound `CN(C)Cc1ccc(-c2nc3cccc4c3n2CCNC4=O)cc1` displayed a growth, % of control of 97%.
In the case of `CCC(CC)[C@H](NC(C)=O)[C@@H]1[C@H](O)[C@@H](C(=O)O)C[C@@H]1N=C(N)N` it was 97.8%; in that of `NC(=O)c1ccc2nc(-c3ccc(Oc4ccc(Cl)cc4)cc3)[nH]c2c1`, 83.4%.
For the compound `O=C(CCN1CCN(C(=O)OCc2cc(Cl)cc(Cl)c2)CC1)c1ccc2[nH]c(=O)oc2c1`, the growth, % of control turned out to be 105%.
For `NC(=O)c1cnc(-c2ccc(C3(N)CCC3)cc2)c(-c2ccccc2)c1`, the growth, % of control was 75.7%.
`NC[C@@H]1O[C@@H](O[C@H]2[C@@H](O)[C@H](O[C@@H]3[C@@H](O)[C@@H](N)C[C@H](N)[C@H]3O[C@H]3O[C@H](CN)[C@@H](O)[C@@H](O)[C@H]3N)O[C@H]2CO)[C@H](N)[C@@H](O)[C@@H]1O` displayed a growth, % of control of 99.6%.
`COc1ccc(Cc2ccc(NC(N)=O)cc2)cc1-c1cccc(Cl)c1` gave a growth, % of control of 69.6%.
The compound `O=C(O)c1cc(O)c2c(c1)C(=O)c1cccc(O)c1C2=O` gave a growth, % of control of 44.1% [at 57.5 µM].
In the case of `Cc1ccc(C(=O)Nc2cccc(C(F)(F)F)c2)cc1Nc1nc(-c2cccnc2)nc2c1cnn2C` it was 10.4%; in that of `COC1CCC(N(C(=O)C2CCC(C)CC2)c2cc(C3=CCCCC3)sc2C(=O)O)CC1` (stereo not given), 22.9%.
In the case of `O=C(Nc1c(Cl)cncc1Cl)c1ccc(OC(F)F)c(OCC2CC2)c1` it was 100%; in that of `O=C(N[C@@H](c1ccccc1)[C@@H]1CCCCN1)c1cccc(C(F)(F)F)c1Cl`, 8.07%.
In turn, `O=C(CCc1ccc(O)cc1)c1c(O)cc(O)cc1O[C@@H]1O[C@H](CO)[C@H](O)[C@H](O)[C@H]1O` showed a growth, % of control of 54%.
